Compound activity deposited in PubChem by ICCB-Longwood Screening Facility, Harvard Medical School.
Sa growth inh: blocks Staphylococcus aureus growth. S. aureus RN4220 growth, OD600, 20 h, 42 °C; active compounds read low. relative growth, % (no concentration beside the values). 170,000 compounds, 0.53% hits. AID 720641;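 active = relative growth at most 50% at the other temperature and 20+ points below 30 °C, or under 10% at both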
S aureus helic: blocks Staphylococcus aureus DNA helicase; purified S. aureus helicase, fluorescence unwinding assay; inhibition, % (no concentration beside the values); 120,000 compounds, 0.05% hits; in the data active = inhibition above about 25%, passing the limit was not always enough
Each line names hits and unclear results; the compound was inactive in the other large screens. This is one part of a sample in which hits are shown more often than they occur.

CCN(CC)c1nn2c(=O)c(C(=O)N3CCC4(CC3)OCCO4)cnc2s1	none
Cc1cc(C(=O)CSc2nnc(-c3sc4ccccc4c3Cl)o2)c(C)n1C1CC1	none
C(=N\n1cnnc1)/c1ccc(N(c2ccccc2)c2ccccc2)cc1	Sa growth inh 1.4
Cc1cc(C)n(CCCNc2nc(-c3cccnc3)nc3ccccc23)n1	none
CN(Cc1ccccc1)S(=O)(=O)C1CCS(=O)(=O)C1 (centres undefined)	none
CCN1CCN(C(=O)N[C@@H](C(=O)N[C@@H]2C(=O)N3[C@@H]2SC(C)(C)[C@@H]3C(=O)O)c2ccccc2)C(=O)C1=O	Sa growth inh -0.5 (no result: S aureus helic)
COc1ccc2c(ccc(/C=C3\Sc4ccccc4N3C)[n+]2C)c1	Sa growth inh 4.7
CCOC(=O)c1cc(-c2ccccc2)sc1NC(=O)COC(=O)C1CC(=O)N(Cc2ccco2)C1 (centres undefined)	none
COc1ccc(CNCCN(C)C)cc1OC	none
O=C(Nc1cccc(Br)c1)Nc1nc2c(s1)CCCCCC2	Sa growth inh 37.0 (no result: S aureus helic)
O=C1OCCN1/N=C/c1ccc([N+](=O)[O-])o1	Sa growth inh -0.9 (no result: S aureus helic)
CC1(C)SC(c2ccc(C3NC(C(=O)O)C(C)(C)S3)cc2)NC1C(=O)O (centres undefined)	none
CC(C)N(C(=O)Cn1cc(SCC(=O)N2CCOCC2)c2ccccc21)C(C)C	none
CCCN(CCC)Cn1nc(-c2ccc3c(c2)OCO3)oc1=S	Sa growth inh 39
CSc1c(-c2ccc(Cl)cc2)[nH]c2ccccc12	Sa growth inh 21 (no result: S aureus helic)
O=C1CC(C(=O)N(C/C=C/c2ccccc2)c2ccc3c(c2)OCCO3)CN1Cc1ccco1 (centres undefined)	none
CCOC(=O)c1nnc(-c2ccc3c(c2)OCO3)o1	none
N#CC1=C2CCCCC2C(c2ccco2)C(C#N)(C#N)C1=O (centres undefined)	none
COC(=O)c1ccc(COC(=O)c2cc(-c3ccco3)nc3ccccc23)cc1	none
FC(F)(F)c1ccc(NCc2ccco2)nc1	none
O=C(CSCc1ccc(Cl)cc1)c1ccccc1F	none
COC(=O)c1cscc1OC(=O)c1ccc(C(F)(F)F)cc1	Sa growth inh 21.4 (no result: S aureus helic)
CCOC(=O)c1c(-c2cccs2)csc1NC(=O)c1ccccc1	none
O=C1CSCC(=O)N1c1ccc(Cl)cc1	none
CC1COc2c(N3CCN(C)CC3)c(F)cc3c(=O)c(C(=O)N4CCN(c5ncccn5)CC4)cn1c23 (centres undefined)	none
CC(C)S(=O)(=O)c1nc2ccccc2n1CC(=O)N1CCCc2ccccc21	none
COc1ccc(Nc2cc(C)nc3ccc(OC)cc23)cc1	S aureus helic 63
CC(C(=O)N/C(N)=N/c1nc2ccccc2s1)N1C(=O)c2ccccc2C1=O (centres undefined)	none
N#Cc1cnc(SCc2ccccc2)nc1N	none
C/C(=N\NC(=O)c1cc(Br)ccc1O)c1ccccn1	Sa growth inh 3.1
COC(=O)c1ccc(NC(=O)N2CCOc3ccc(C)cc32)cc1	none
Cc1ccccc1NS(=O)(=O)C(F)(F)F	none
COC(=O)c1n[nH]n(-c2cc(Cl)cc(Cl)c2)c1=O	none (no result: S aureus helic)
Cc1ccc(C)c([C@H]2[C@H](C(=O)c3ccccc3)N3c4ccccc4C=CC3C2(C#N)C#N)c1 (some centres undefined)	none
Cc1oc2c(c1C(=O)NCc1ccccc1)C(=O)c1ccccc1C2=O	none
COC(=O)c1ccc(-n2c(C)ccc2C)cc1	none
COC(=O)c1cccc(C(=O)Oc2ccc(OC(=O)c3cccc(C(=O)OC)n3)c(Cl)c2)n1	none
Cn1cc(Br)c(NC(=O)c2ccc(Cl)c(Cl)c2)n1	none (no result: S aureus helic)
Cc1nn(CC(=O)c2ccc(Br)cc2)c(N)[n+]1C	none (no result: Sa growth inh)
O=S(=O)(c1cccc2nsnc12)N1CCN(C(c2ccccc2)c2ccccc2)CC1	none
CC(C)N(Cc1ccccc1)C(=O)c1cccs1	none (no result: S aureus helic)
COc1ccc(-c2nsc(NC(=O)CC(C)C)n2)cc1	none
COc1ccc(C2OCc3ccccc3N2C(=O)c2cccc(OC)c2)cc1 (centres undefined)	none
O=C(O)c1ccc(O)c(SCN2CCCCC2)c1	Sa growth inh 4.1
O=c1cc(C(F)(F)F)[nH]c2c(Br)cccc12	Sa growth inh 3.1
COc1cc2nc(N(C)C)nc(N)c2cc1OC	S aureus helic 44
O=C(Oc1ccccc1Cl)c1cc(-c2ccc3c(c2)OCCO3)on1	Sa growth inh -0.1 (no result: S aureus helic)
CSc1nnc2c(n1)OC(C)Nc1ccc(Br)cc1-2 (centres undefined)	none
CCc1c(C)sc2c1CCN(Cc1cccc(F)c1)C2c1ccccc1 (centres undefined)	Sa growth inh -1.3 (no result: S aureus helic)
NC(=O)C(Cc1ccccc1)NC(=O)Cc1ccc(F)cc1 (centres undefined)	none
COC(=O)c1sc(S(C)(=O)=O)c(C#N)c1-c1cccs1	Sa growth inh 0.2
CCN1/C(=C/c2ccc3cc(C)ccc3[n+]2C)Sc2cc(OC)ccc21	Sa growth inh -1.5
Cc1cc(C)cc(NC(=S)NC2CCCCC2)c1	none (no result: S aureus helic)
CC1=C(C)C(=O)C(N2CCN(Cc3ccccc3)CC2)=CC1=O	none
COc1ccc(C2=Nn3c([n+](C)c4ccccc43)SC2)cc1	Sa growth inh 1.4
CC(C)C1c2cccn2CCN1C(=O)Nc1ccccc1 (centres undefined)	none
CC[C@H]1OC(=O)[C@H](C)C(=O)[C@H](C)[C@@H](O[C@@H]2O[C@H](C)C[C@H](N(C)C)[C@H]2O)[C@](C)(OC)C[C@@H](C)C(=O)[C@H](C)[C@@H]2N(CCCCn3cnc(-c4cccnc4)c3)C(=O)O[C@@]21C	none (no result: S aureus helic)
Cc1ccc(NC(=O)c2ccccc2NS(C)(=O)=O)cc1C	none
CC1CCC(C(C)C)C(NC(=S)Nc2cccc(F)c2)C1 (centres undefined)	Sa growth inh -0.8 (no result: S aureus helic)
O=S(=O)(Nc1ccc(Cl)cc1OC(F)(F)F)C(F)(F)F	Sa growth inh 9.5
Cc1ccc(S(=O)(=O)NC(=O)Oc2cccc3cccnc23)cc1	Sa growth inh 0.2
Cc1onc(-c2ccccc2)c1C(=O)NC1CCCCC1NC(=O)c1c(-c2ccccc2)noc1C (centres undefined)	none
N#C/C(=C/c1ccc(Br)o1)c1ccc(C(=O)O)cc1	none
CSc1nnc(-c2ccc(C(C)(C)C)cc2)n1Cc1ccco1	none (no result: S aureus helic)
CCOC(=O)/C(C#N)=N/Nc1ccc(SC(F)F)cc1	none
N#C/C(=C\c1ccco1)c1ccc(Cl)cc1	Sa growth inh 49 (no result: S aureus helic)
O=C(O)CCC(=O)N1CCC(Oc2nnnc3ccccc23)CC1	none
CN(CCc1ccccn1)S(=O)(=O)c1cccc(Cl)c1	none (no result: S aureus helic)
CC(=O)Nc1cccc(NC(=O)Cn2c(-c3cccnc3)ccc(C#N)c2=O)c1	none
C=CCn1c(O)c(C2=c3cc(Br)ccc3=NC2=O)c2ccccc21	Sa growth inh 1.4
O=C1C(=Cc2ccc(F)cc2)C(=O)c2ccccc21	none (no result: S aureus helic)
CN(C)c1ccc(C2=CC=CC(=C3C=CC(=[N+](C)C)C=C3)O2)cc1	Sa growth inh 2.5, S aureus helic 74.0
COC(=O)c1cc(=O)n(-c2cc(Cl)cc(Cl)c2)[nH]1	Sa growth inh 13
CN(C)c1ccc(C(=C2C=CC(=[N+](C)C)C=C2)c2ccc(N(C)C)cc2)cc1	none (no result: S aureus helic)
CCc1c(C)sc2c1CCN(C(=O)Nc1cc(C)cc(C)c1)C2c1ccccc1 (centres undefined)	none (no result: S aureus helic)
O=C(OCc1ncc(-c2ccccc2)o1)C1CC2CCCC(C1)C2=O (centres undefined)	none
Cc1csc2nc(COC(=O)c3ccc4c(c3)NC(=O)C3CCCN43)cc(=O)n12 (centres undefined)	none
Cc1nc(-c2ccc3ccccc3c2)cs1	none (no result: Sa growth inh)
C/C(CCc1ccc2c(c1)OCO2)=N\N=C1/NC(=O)CC(C(=O)O)S1 (centres undefined)	none
O=C1NC(=O)c2ccc3c4c(ccc1c24)C(=O)N(c1ccccc1)C3=O	Sa growth inh 5.5
Cc1c(C(=O)NCCCN2CCOCC2)cc(-c2ccccc2)n1-c1ccccc1	none (no result: S aureus helic)
CCN(c1ccccc1)S(=O)(=O)c1ccc2[nH]c(=O)cc(C)c2c1	none
FC(F)(F)c1ccc2sc(=S)[nH]c2c1	Sa growth inh -0.8
